HP1b chromo inh: inhibitors of HP1-beta chromodomain binding to methylated histone tails; P83916; AlphaScreen HP1-beta / biotin-H3K9me3 peptide binding; Potency, µM (series often up to 114 µM), for inactives: top-dose activity change, negative = inhibition, hits mostly inhibitors; 390,000 compounds, 0.56% hits; AID 540317; also: nearly all actives have a fitted effect of over 70% in size
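HP1-beta protein (50 nM final) preincubated 30 min at room temperature with biotinylated H3(1-18)K9me3 peptide (50 nM) in PBS pH 7.4, 0.01% Tween-20, then compound added for 30 min. AlphaScreen streptavidin donor/nickel chelate acceptor beads (10 ug/mL final), 30 min dark, luminescence read.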
G9a inh: G9a (human) methyltransferase inhibition. 350,000 compounds, 8.8% hits. Q96KQ7. Potency, µM (doses to about 102 µM), inactives show at the top dose activity, negative = inhibition, hits mostly inhibitors. G9a H3K9 monomethylation, AlphaScreen, 2 h; also: % is scaled to controls: 0 for no effect and ±100 for the full control effect; nearly all actives have a fitted effect of over 75% in size
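G9a (20 nM) was preincubated 15 min with compound, then reacted 2 h at room temperature with 500 nM biotin-H3K9 peptide and 20 µM SAM. Monomethyl-H3K9 detected by AlphaScreen using anti-H3K9me1 antibody.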
BAZ2B block: BAZ2B (human) inhibition; Potency, µM (top dose mostly 114 µM), inactives show at the highest dose activity change, negative = inhibition, most hits filed as inhibitors; Q9UIF8; 360,000 compounds, 4.4% hits; AlphaScreen BAZ2B-H3K14Ac peptide displacement; also: % is scaled to controls: 0 for no effect and ±100 for the full control effect; nearly all actives have a fitted effect of over 60% in size
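Inhibition is scored as reduced AlphaScreen emission. The BAZ2B/b-H3(5-23)K14Ac complex (50 nM each) in PBS pH 7.4, 0.01% Tween-20 meets compound (up to 110 uM) for 30 min at RT before bead addition.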
JMJD2A Tudor inh: blocks the human JMJD2A Tudor domain | 390,000 compounds, 4.4% hits | AlphaScreen JMJD2A-Tudor / H3K4me3 peptide binding | O75164 | Potency, µM (series often up to 114 µM), inactives show at the top dose activity change, negative = inhibition, hits mostly inhibitors | AID 504339; also: % is scaled to controls: 0 for no effect and ±100 for the full control effect; nearly all actives have a fitted effect of over 50% in size
Target sequence (O75164 whole entry, looked up, the tested form may be a part): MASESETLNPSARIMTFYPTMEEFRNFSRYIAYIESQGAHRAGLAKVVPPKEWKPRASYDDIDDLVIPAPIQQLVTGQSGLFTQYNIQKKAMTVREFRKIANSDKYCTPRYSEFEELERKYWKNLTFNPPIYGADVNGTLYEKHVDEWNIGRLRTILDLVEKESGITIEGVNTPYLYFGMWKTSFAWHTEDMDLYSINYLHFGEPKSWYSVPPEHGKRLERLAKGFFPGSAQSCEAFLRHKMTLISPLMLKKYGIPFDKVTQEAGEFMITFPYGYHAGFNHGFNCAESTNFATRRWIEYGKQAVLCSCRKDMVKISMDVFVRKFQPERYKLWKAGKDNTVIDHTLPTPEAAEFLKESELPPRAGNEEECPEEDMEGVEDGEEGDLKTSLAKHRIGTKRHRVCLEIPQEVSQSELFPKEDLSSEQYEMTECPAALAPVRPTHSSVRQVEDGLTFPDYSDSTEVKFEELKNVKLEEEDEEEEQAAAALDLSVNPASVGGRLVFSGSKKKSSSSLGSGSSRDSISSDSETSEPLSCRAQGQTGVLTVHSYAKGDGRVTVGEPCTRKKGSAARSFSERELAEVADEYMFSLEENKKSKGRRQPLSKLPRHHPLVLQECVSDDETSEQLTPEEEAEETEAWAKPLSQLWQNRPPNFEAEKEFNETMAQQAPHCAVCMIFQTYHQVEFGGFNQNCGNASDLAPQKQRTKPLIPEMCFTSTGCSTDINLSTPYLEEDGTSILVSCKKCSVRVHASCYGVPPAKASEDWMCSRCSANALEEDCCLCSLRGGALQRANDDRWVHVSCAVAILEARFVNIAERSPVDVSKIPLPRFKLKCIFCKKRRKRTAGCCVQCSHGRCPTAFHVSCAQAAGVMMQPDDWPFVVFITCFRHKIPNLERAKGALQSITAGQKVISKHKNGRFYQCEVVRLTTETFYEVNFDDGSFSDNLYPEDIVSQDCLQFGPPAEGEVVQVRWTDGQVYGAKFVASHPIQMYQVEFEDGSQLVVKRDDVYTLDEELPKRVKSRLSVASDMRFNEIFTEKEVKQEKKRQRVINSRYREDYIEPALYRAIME
Sfp PPTase inh: inhibitors of Bacillus subtilis Sfp phosphopantetheinyl transferase; 310,000 compounds, 3.5% hits; Potency, µM, for the others: largest response in the series, negative = inhibition, actives largely listed as inhibitors; Biochemical Sfp PPTase activity, qHTS; Q9F4F7;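 also: the enzyme is Sfp with the accession as filed and its product quenches rhodamine fluorescence; 0% = enzyme reaction without inhibitor and -100% = no enzyme wells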
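Buffer: 50 mM Hepes-Na pH 7.6, 10 mM MgCl2, 0.01% Nonidet P-40, 0.01% BSA. Enzyme 15 nM, pre-exposed to compound 15 min; substrates then added and fluorescence change tracked over 30 min.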
PLK1 PBD inh: inhibitors of human PLK1 polo-box domain binding; P53350; Plk1 PBD binding of FITC phosphopeptide, fluorescence polarization; Potency, µM, without a hit: max response, negative = inhibition, hits mostly inhibitors; 360,000 compounds, 2.8% hits; AID 720504; also: series mostly up to about 57 µM; % is scaled to controls: 0 for no effect and ±100 for the full control effect; nearly all actives have a fitted effect of over 65% in size
Starred values were filed as active, the others as inactive; ! = repeats disagree; [ ] = another dose, or the depositor's remark. Most compounds without a hit are left out; they make up all but 12% or so of the library. Calls follow the shape of the dose curve; as a rule, active = well fitted curve in the direction sought with a large enough effect; inconclusive = small, poorly fitted or top-dose-only effect, or another doubt; inactive = no such curve, though single readings can be large; an effect the other way counts as inactive or inconclusive. Potency is read from the fitted curve at half-maximal effect.

Cc1ccc(C)c(CNC(=O)c2sc3ncnc(N(C)C4CCCCC4)c3c2C)c1 was read as HP1b chromo inh 30.4%, G9a inh 1.6%[59 µM], BAZ2B block -1.0% and JMJD2A Tudor inh -12.7%.
Screening COCCN1CCn2c(nc3cc(Nc4nnc(C)c5ccccc45)ccc32)C1 returned HP1b chromo inh 33.7%, G9a inh inconclusive, BAZ2B block inconclusive, JMJD2A Tudor inh 89.1µM*, Sfp PPTase inh 5.8% and PLK1 PBD inh -8.7%.
For Cc1ccc(C(=O)Nc2cccnc2)cc1[N+](=O)[O-] the results were HP1b chromo inh -5.9%, G9a inh inconclusive, BAZ2B block -0.5%, JMJD2A Tudor inh -8.2%, Sfp PPTase inh 16.8% and PLK1 PBD inh inconclusive.
For CN1C[C@@H]2[C@@H]3C(=O)N(Cc4ccccc4)C(=O)[C@@H]3[C@](C)(C1=O)N2C(=O)c1ccc(Cl)cc1 the results were HP1b chromo inh 28.6%, JMJD2A Tudor inh -16.8% and PLK1 PBD inh -2.2%.
`CNC(=S)Nc1sc2c(c1C(=O)OC)CCC2` gave HP1b chromo inh 5.4%, G9a inh 15.8µM*, BAZ2B block 3.8%, JMJD2A Tudor inh 89.1µM*, Sfp PPTase inh 24.4% and PLK1 PBD inh -19.7%.
`S=C(Nc1ccccc1)Nn1cnnc1` gave HP1b chromo inh -19.4%, G9a inh 1.41µM*, BAZ2B block inconclusive, JMJD2A Tudor inh -25.7%, Sfp PPTase inh 12.6µM* and PLK1 PBD inh 18.9µM*.
COc1cccc(N2CC(NC(=O)c3cc4ccccc4o3)CC2=O)c1 (stereo not given) was read as HP1b chromo inh -25.5%, G9a inh 1.7%[59 µM], BAZ2B block -10.4% and JMJD2A Tudor inh -13.6%.
`CC(C)(C)n1nc2c(c1NC(=O)c1cc(Cl)ccc1[N+](=O)[O-])CS(=O)(=O)C2` gave HP1b chromo inh 41.7%, G9a inh 9.5%, BAZ2B block inconclusive, JMJD2A Tudor inh -7.0%, Sfp PPTase inh 7.2% and PLK1 PBD inh -1.2%.
`Cc1cccc(-n2c(C)cc(/C=N\NC(=O)c3ccco3)c2C)c1` gave HP1b chromo inh -8.9%, G9a inh 44.7µM*, BAZ2B block inconclusive, JMJD2A Tudor inh -30.3%, Sfp PPTase inh 6.6% and PLK1 PBD inh -7.6%.
Screening COC(=O)c1c(NC(C)=O)sc2c1CCCC2 returned HP1b chromo inh 33.1%, G9a inh -26.2%[59 µM], BAZ2B block -12.1%, JMJD2A Tudor inh 3.3%, Sfp PPTase inh -13.5% and PLK1 PBD inh -3.2%.
Screening O=C(CN1C(=O)C2C3C=CC(C4CC34)C2C1=O)OCC(=O)c1ccccc1 (stereo not given) returned HP1b chromo inh 29.1%, G9a inh 6.5%[59 µM], BAZ2B block 2.8%, JMJD2A Tudor inh -14.8%, Sfp PPTase inh 2.0% and PLK1 PBD inh -16.3%.
O=C(Nc1nc(-c2ccco2)c(-c2ccco2)s1)c1ccc(F)cc1F was read as HP1b chromo inh inconclusive, G9a inh 10µM*, BAZ2B block 39.8µM*, JMJD2A Tudor inh inconclusive and PLK1 PBD inh -11.6%.
`Cc1ccc(S(=O)(=O)NN=C2CCc3ccccc32)cc1` gave PLK1 PBD inh -16.9%.
Screening Cc1c(-c2ccccc2)cnc2c(C)cccc12 returned HP1b chromo inh 194.5%, JMJD2A Tudor inh 126.8% and PLK1 PBD inh 1.2%.
Screening COc1cc(NC(=O)COCc2cc(-c3ccc4c(c3)OCO4)on2)c(OC)cc1Cl returned HP1b chromo inh 12.5%, G9a inh -7.6%[59 µM], BAZ2B block 2.0% and JMJD2A Tudor inh -16.2%.
`CCOC(=O)N1CCN(C(=S)NC(=O)c2cncc(Br)c2)CC1` gave HP1b chromo inh -10.8%, G9a inh 3.98µM*, BAZ2B block -29.7%, JMJD2A Tudor inh -13.9%, Sfp PPTase inh -19.5% and PLK1 PBD inh 18.9µM*.
Cc1ccc(CNc2ccc3c(c2)ncn3C(C)C)cc1 was read as HP1b chromo inh 8.5%, G9a inh 11.2µM*, BAZ2B block 35.5µM*, JMJD2A Tudor inh inconclusive, Sfp PPTase inh -8.8% and PLK1 PBD inh -0.4%.

Screens (PubChem BioAssay)
